Screens (PubChem)
GALC G270D up: A Novel Cell-Based Assay to Identify Small Molecules for B -Galactocerebrosidase; 45,000 tested, 0.1% active; AID 1159614, 2016; 145M-Twi-hGALC-G270D cells, HMU-beta-Gal fluorescence, 48 h; Potency, µM (doses to about 57.5 µM), usual class: activators; note: 0% is about no effect; nearly all actives have a fitted effect of over 65% in size
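qHTS, 1536-well; 145M-Twi-hGALC-G270D cells (WT line also made) in DMEM/F12 + 10% FBS; compound incubation on live cells; HMU-β-gal 0.1 mM final, pH 5.2, NaTC; carbonate stop; fluorescence increase = enhanced residual activity.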
HTT promoter inh: Primary qHTS for Identification of Small Molecule Inhibitors of Huntingtin Promoter Activity; 48,000 tested, 0.93% active; HEK293 HTT promoter firefly luciferase reporter, 24 h; Potency, µM (highest dose often 57.5 µM), for inactives: at the highest dose activity change, negative = inhibition, most hits filed as inhibitors; AID 1508623, 2021; note: nearly all actives have a fitted effect of over 50% in size
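Quantitative HTS used concentration series of up to 57.5 uM final on HEK293 luciferase reporter cells, 24 h at 37 degrees C. Readout was Dual-Glo firefly luminescence.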
HTT-AS promoter: Primary qHTS for Identification of Small Molecule Activators of Huntingtin-Antisense Promoter Activity | AID 1508624, 2021 | Potency, µM (highest dose often 57.5 µM), for inactives: top-dose activity change, positive = activation, most hits filed as activators | 48,000 tested, 0.24% active | HEK293 HTT-AS promoter firefly luciferase reporter, 24 h; response scale: percent change from vehicle, -100% = no light; note: nearly all actives have a fitted effect of over 55% in size
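HEK293 luciferase promoter-reporter cells (2,500/well) plated 24 h, then compounds added at up to 57.5 uM final for 24 h at 37 °C. Firefly luminescence by Dual-Glo, normalized to vehicle (0%) and zero RLU (-100%).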
FH mod: Identification of activators of human fumarate hydratase by quantitative high-throughput screening; 54,000 tested, 0.22% active; FH coupled MDH/diaphorase resazurin fluorescence, 15 min; Potency, µM (top dose mostly 79.9 µM), inactives show top-dose activity change, negative = inhibition, actives largely listed as inhibitors; note: % is set by controls: 0 for no effect and ±100 for the full control effect; the screen sought activators but most active calls are inhibition curves; nearly all actives have a fitted effect of over 45% in size
Target sequence (P07954 whole entry, looked up): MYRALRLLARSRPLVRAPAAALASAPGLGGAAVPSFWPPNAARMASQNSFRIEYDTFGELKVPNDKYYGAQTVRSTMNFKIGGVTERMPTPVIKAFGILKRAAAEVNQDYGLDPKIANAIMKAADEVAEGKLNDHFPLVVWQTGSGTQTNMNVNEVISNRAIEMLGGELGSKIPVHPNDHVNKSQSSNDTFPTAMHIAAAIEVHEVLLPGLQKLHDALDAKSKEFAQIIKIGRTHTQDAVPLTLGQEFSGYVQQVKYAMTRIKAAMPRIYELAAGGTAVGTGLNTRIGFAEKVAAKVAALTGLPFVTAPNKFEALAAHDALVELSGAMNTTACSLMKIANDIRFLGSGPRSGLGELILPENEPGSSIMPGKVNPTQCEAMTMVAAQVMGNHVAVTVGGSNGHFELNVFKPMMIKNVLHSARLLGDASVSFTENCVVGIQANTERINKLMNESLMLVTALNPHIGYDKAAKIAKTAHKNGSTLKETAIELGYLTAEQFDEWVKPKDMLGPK
Active calls of the source: *; i = inactive; u = inconclusive; x = no result given; [ ] = remark or other dose. Only some compounds are listed: those with a hit (about 1.3% of all), similar ones and a draw of the others. Calls come from the whole dose curve; as a rule, active = well fitted curve in the direction sought with a large enough effect; inconclusive = small, poorly fitted or top-dose-only effect, or another doubt; inactive = no such curve, though single readings can be large; an effect the other way counts as inactive or inconclusive. Potency is the fitted concentration of half-maximal effect.

SMILES	GALC G270D up	HTT promoter inh	HTT-AS promoter	FH mod
CCOC(=O)c1ccc(Nc2nc3nonc3nc2Nc2cccc(C)c2C)cc1	i	2.2µM*	-87%	u
CCOCC(=O)Nc1ccc(-c2cn3c(C)csc3n2)cc1	i	1.3µM*	-80%	0%
Cc1oc(-c2ccccc2F)nc1CS(=O)(=O)CC(=O)N1CCN(c2ccc(Cl)cc2)CC1	i	28µM*	-55%	-13%
CCC(C)n1c(=N)c(C(=O)NC2CCCCC2)cc2c(=O)n3cc(C)ccc3nc21 (configuration not stated)	32µM*	-9%	-9%	-2%
CC1=C(C(=O)Nc2ccc(Cl)cc2)C(c2ccccc2)n2ncc(C(=O)Nc3ccccc3)c2N1 (configuration not stated)	i	25µM*	-55%	-21%
O=C(COc1ccccc1Cl)Nc1ccc(-c2nc3ccccc3s2)cc1	i	89%	u	-1%
Cc1ccccc1-c1noc(-c2nnn(-c3ccccc3C)c2N)n1	i	78%	0.71µM*	-3%
Cc1ccc(CNS(=O)(=O)c2ccc(F)c(C(=O)Nc3ccc(C)c(F)c3)c2)cc1	i	-22%	-19%	-7%
CCCCN(CC)C(=O)c1cc2c(=O)n3cccc(C)c3nc2s1	25µM*	16%	12%	u
CCN(Cc1ccccc1)S(=O)(=O)c1cc(C(=O)Nc2cc(Cl)cc(Cl)c2)ccc1F	i	25µM*	-45%	-26%
Cc1ccc(N2C(=O)CSC23C(=O)N(CC(=O)NCCc2ccccc2)c2ccccc23)cc1C (configuration not stated)	i	u	-20%	-18%
CCCCOc1ccc(CNC(=O)c2ccc(-c3nc(CN4CCc5ccccc54)c(C)o3)cc2)cc1	i	-24%	-23%	-5%
CN(C)c1cc(NC(=O)CNC(C)(C)C)c(O)c2c1C[C@@H]1C[C@H]3[C@H](N(C)C)C(=O)C(C(N)=O)=C(O)[C@@]3(O)C(=O)C1=C2O	i	-4%	-11%	-9%[53.3 µM]
CSc1cccc(NC(=O)C2CCN(S(=O)(=O)c3ccc4[nH]c5c(c4c3)CCCCC5)CC2)c1	i	u	-25%	-10%
COCCCn1c(=N)c(C(=O)NC2CCCC2)cc2c(=O)n3cccc(C)c3nc21	25µM*	2%	-16%	2%
Cc1c(C(=O)OC2CCC(C)CC2)[nH]c2c1C(=O)CC(c1ccccc1Cl)C2 (configuration not stated)	i	-21%	-17%	-6%
COc1cccc(N2CCN(C(=O)c3ccc(NC(=O)c4nsc5ccccc45)cc3)CC2)c1	i	14µM*	-71%	-21%
COC(=O)c1c(SC)nc2ccccc2c1OCc1cccc(C)c1	i	-16%	-5%	-13%
COc1ccc(N2CCN(C(=O)c3ccc(NC(=O)c4nsc5ccccc45)cc3)CC2)cc1	i	u	u	u
CC1Cc2cc(S(=O)(=O)N(Cc3ccccc3)C(C)C)ccc2N1C(=O)C1CCC1 (configuration not stated)	i	u	-37%	u
Cc1cccc(N2CCN(c3ncnc4c3nc3n4CCCCC3)CC2C)c1 (configuration not stated)	i	5µM*	-93%	u
COc1ccc2oc(=O)c(C(=O)Nc3cccc(C(=O)O)c3)cc2c1	i	4µM*	u	-18%
Cc1ccc(-c2nc3scc(CCNS(=O)(=O)c4ccc(Oc5ccccc5)cc4)n3n2)cc1	i	20µM*	-84%	-2%
NC(=O)C1CCN(c2ncnc3c2cnn3-c2cccc(Cl)c2)CC1	i	4.5µM*	-59%	-7%
Nc1c(C(=O)c2ccccc2)sc(Nc2ccc(Cl)c(Cl)c2)c1C(=O)Nc1ccccc1	i	28µM*	-43%	13%
SMILES	GALC G270D up	HTT promoter inh	HTT-AS promoter	FH mod
O=C(CCn1c(=O)c2sccc2n(Cc2ccc(F)cc2Cl)c1=O)NCc1ccc2c(c1)OCO2	i	-6%	-3%	1%
O=C(CSc1nnc(-c2ccccc2)o1)N1CCCc2ccccc21	i	26%	7%	-1%
COc1ccc(-c2nc3scc(CCNS(=O)(=O)c4ccc(Oc5ccccc5)cc4)n3n2)cc1	i	-30%	-32%	-20%
O=C(Nc1ccc(F)c(F)c1)c1cc(S(=O)(=O)NC2CCCCCC2)ccc1F	i	25µM*	-38%	u
COc1ccc(Br)cc1CC1C(=O)Nc2ccccc21 (configuration not stated)	i	13µM*	-51%	-18%
Cn1c(=NC(=O)c2ccc(S(=O)(=O)N3CCCC3)cc2)sc2cc(F)ccc21	i	-2%	0%	0%
CC(=O)N1c2ccc(S(=O)(=O)Nc3ccc(C)c(Cl)c3)cc2CC1C (configuration not stated)	i	-30%	-39%	-5%
O=C(Nc1cccc(F)c1)C1CCN(S(=O)(=O)c2ccc3[nH]c4c(c3c2)CCCCC4)CC1	i	25µM*	-42%	-23%
COC(=O)c1cc2sccc2n1CC(=O)Nc1cc(Cl)ccc1OC	i	28µM*	-85%	-2%
Cc1cc(C)c(NC(=O)Cn2c(=O)oc3cc(S(=O)(=O)N4CCCCCC4)ccc32)c(C)c1	i	10µM*	-42%	-11%
O=c1oc2c(CN3CCOCC3)c(O)ccc2cc1-c1ccccc1	25µM*	4%	4%	-10%
CCCCNC(=O)c1ccc(-c2nc(CN3CCc4ccccc43)c(C)o2)cc1	i	-38%	-33%	-5%
O=C(Nc1ccc(F)cc1)c1ccc(Cn2nc(N3CCN(c4ccccc4)CC3)ccc2=O)o1	i	14µM*	-42%	-26%
Cc1ccc(C)c(NC(=O)Cn2c(=O)n(CCC(=O)NCc3ccc4c(c3)OCO4)c(=O)c3ccccc32)c1	i	2%	-8%	-5%
COc1ccc(N2CCN(S(=O)(=O)c3ccc4c(c3)CC(C)N4C(C)=O)CC2)cc1 (configuration not stated)	i	u	-94%	u
CN1C(=O)c2cccc3c(S(=O)(=O)Nc4cccc(C(=O)O)c4)ccc1c23	i	-3%	-11%	u
CN1C(=O)C(C)(C)c2cc(S(=O)(=O)NCc3ccc(C(=O)Nc4ccc(Cl)cc4)cc3)ccc21	i	18µM*	-60%	-13%
O=C(CSc1nnc(-c2ccc([N+](=O)[O-])cc2)o1)Nc1ccccc1	i	67%	1.8µM*	-1%
Cc1ccc(CCNC(=O)c2c[nH]c3ccc(S(=O)(=O)Nc4cccc(C(F)(F)F)c4)cc3c2=O)cc1	i	16µM*	-43%	-15%
COc1ccc2sc(N(Cc3cccnc3)C(=O)c3ccc4c(c3)OCCO4)nc2c1	i	11µM*	-20%	-28%
Cc1cc(-c2ccc(C)c(S(=O)(=O)N3CCOc4ccc(Cl)cc43)c2)on1	i	28µM*	-35%	-41%
